{"source": "PubChem BioAssay AID1259318", "about": "(Sanford-Burnham Center for Chemical Genomics, 2017)", "note": "In all, about 370,000 compounds went through this assay and about 3,000 (0.81%) were called active. Shown is part of a subset that was picked to be rich in actives. Unmarked numbers belong to inactive results.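 How the source made its calls: active means activity above about 14% (limit read from the data; passing the limit was not always enough); inactive means the rest.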", "data": [{"target": "Nuclear receptor subfamily 1 group D member 1 (Homo sapiens) (UniProt P20393)", "sequence (P20393 whole entry, looked up)": "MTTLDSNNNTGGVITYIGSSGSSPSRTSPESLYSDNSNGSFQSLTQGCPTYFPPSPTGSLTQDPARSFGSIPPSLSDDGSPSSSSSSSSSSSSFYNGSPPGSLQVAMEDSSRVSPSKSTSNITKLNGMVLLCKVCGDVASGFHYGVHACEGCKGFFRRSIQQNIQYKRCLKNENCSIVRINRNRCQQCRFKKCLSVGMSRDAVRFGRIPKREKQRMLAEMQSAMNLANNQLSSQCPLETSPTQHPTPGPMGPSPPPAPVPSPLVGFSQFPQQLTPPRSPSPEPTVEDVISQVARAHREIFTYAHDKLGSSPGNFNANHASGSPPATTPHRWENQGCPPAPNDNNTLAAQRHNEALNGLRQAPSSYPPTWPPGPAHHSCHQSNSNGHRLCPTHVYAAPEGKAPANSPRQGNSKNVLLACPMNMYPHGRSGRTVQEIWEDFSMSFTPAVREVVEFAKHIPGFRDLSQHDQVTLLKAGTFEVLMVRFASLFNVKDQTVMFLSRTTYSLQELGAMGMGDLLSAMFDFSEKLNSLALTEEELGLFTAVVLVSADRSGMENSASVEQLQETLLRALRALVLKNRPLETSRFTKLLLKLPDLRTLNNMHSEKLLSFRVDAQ", "experiment": "modulators of Rev-erb alpha DNA binding, primary screen, biochemical, FITC-DNA, fluorescence polarization, uHTS (AID 1259318);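 further: 0% = DMSO wells with 35 nM protein and 100% = DMSO wells with 750 nM protein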", "conditions": "Rev-erbα–FITC-DNA binding, 90 min, at 10 µM, stronger effect = higher value", "values": [{"smiles": "COc1ccccc1N1CCN(CC(=O)Nc2ccnn2C2CCCC2)CC1", "activity": "15.8% (active)"}, {"smiles": "CSCC[C@H](NC(=O)N1CCn2c1nc1ccccc12)C(=O)NC1CCCCC1", "activity": "0.83%"}, {"smiles": "Cc1ccc2nc(SCc3nnc(-c4ccccc4[N+](=O)[O-])o3)c(C#N)cc2c1", "activity": "-0.86%"}, {"smiles": "COCCN1C2=C(COC(C)(C)C2)C(=S)NC1c1ccccc1", "note": "(centres undefined)", "activity": "1.37%"}, {"smiles": "Cc1cc(NC(=O)COc2ccccc2C#N)no1", "activity": "5.64%"}, {"smiles": "Cc1cc(Br)cn2c(Cc3ccccc3C(F)(F)F)c(-c3ccc(Cl)cc3)nc12", "activity": "24.8% (active)"}, {"smiles": "Nc1nc(/C(=C/CC(=O)O)C(=O)N[C@@H]2C(=O)N3C(C(=O)O)=CCS[C@H]23)cs1", "activity": "-0.02%"}, {"smiles": "CCOC(=O)c1nnn(-c2nonc2OC)c1-c1ccccc1", "activity": "-1.38%"}, {"smiles": "CCC(C)[C@H]1COCCS(=O)(=O)N1Cc1ccc(C)cc1", "note": "(some centres undefined)", "activity": "-5%"}, {"smiles": "CCC1(C)OC(=O)N(C)C1=O", "note": "(centres undefined)", "activity": "-3.1%"}, {"smiles": "COc1ccc(-c2noc(CCCC(=O)NC3CCCC3)n2)cc1OC", "activity": "-0.42%"}, {"smiles": "O=C1CC(C(=O)O)NC(=S)N1", "note": "(centres undefined)", "activity": "-0.01%"}, {"smiles": "COc1ccccc1CC1(C)C(=O)Nc2ccc(OC(F)(F)F)cc21", "note": "(centres undefined)", "activity": "51.9% (active)"}, {"smiles": "CC(Oc1ccccc1)C(=O)N[C@@H]1C(=O)N2[C@@H]1SC(C)(C)[C@@H]2C(=O)O", "note": "(some centres undefined)", "activity": "-0.45%"}, {"smiles": "N#C/C(=C\\c1cccnc1)C(=O)Nc1ccc(SC(F)F)cc1", "activity": "-6.19%"}, {"smiles": "COc1ccc(S(=O)(=O)N2CCN(c3cnccn3)CC2)cc1", "activity": "0.63%"}, {"smiles": "COc1ccc(C2=NN(C(=O)CSc3nc(=O)n4ccc(C)cc4n3)C(c3ccc(C)cc3)C2)cc1", "note": "(centres undefined)", "activity": "37.8% (active)"}, {"smiles": "CC(=O)C1(C(=O)Nc2nccs2)CC(c2ccccc2C(F)(F)F)=NO1", "note": "(centres undefined)", "activity": "2.17%"}, {"smiles": "COc1ccc(C(=O)OCc2cc(=O)n3ccsc3n2)cc1F", "activity": "3.21%"}, {"smiles": "CN1/C(=C\\C=C2\\N=C(c3ccc(F)cc3)OC2=O)C(C)(C)c2ccccc21", "activity": "36.5% (active)"}, {"smiles": "CC(C)(C)c1ccc(/C=C2\\SC(=O)N=C2N)cc1", "activity": "0.2%"}, {"smiles": "Cc1ccc(C(=O)NC(C)C(c2cccs2)N2CCOCC2)cc1C", "note": "(centres undefined)", "activity": "-7%"}, {"smiles": "CCN(CC)c1ccc(NC(=O)CN2CCN(c3ccccn3)CC2)cc1", "activity": "-0.51%"}, {"smiles": "CC(C)C(C)(C#N)NC(=O)CSc1nncn1-c1ccccc1", "note": "(centres undefined)", "activity": "3.69%"}, {"smiles": "CCOC(=O)c1ccc(NC(=S)N2CCN(c3ccccn3)CC2)cc1", "activity": "26.1% (active)"}, {"smiles": "COc1cc(OC)cc(-c2nc(=S)n3ccsc3n2)c1", "activity": "14.2% (active)"}, {"smiles": "Cc1cc(NC(=O)CSc2nnc(-c3ccc(Cl)s3)o2)no1", "activity": "6.3%"}, {"smiles": "CCCCOc1ccc(N(CC(=O)NC(C)C)C(=O)CCC(=O)Nc2ccccn2)cc1", "activity": "-9.8%"}, {"smiles": "O=C(Nc1cccc(-n2cnnn2)c1)c1cccnc1", "activity": "1.66%"}, {"smiles": "COC(=O)c1ccccc1N=Nc1c(C)[nH][nH]c1=O", "activity": "3.84%"}, {"smiles": "COc1ccc(CNC(=O)C2CCN(C(=O)c3ccco3)CC2)cc1", "activity": "-1.19%"}, {"smiles": "CCCCNc1c(-c2cccc(Sc3ccc(OC)cc3)c2)nc2ccccn12", "activity": "-0.18%"}, {"smiles": "C/C(Cc1ccccc1)=N\\NC(=O)CNC(=O)c1cccc(Br)c1", "activity": "-0.21%"}, {"smiles": "Oc1c(Br)cc(/C=N/NC(=S)NCC2CCCO2)cc1Br", "note": "(centres undefined)", "activity": "-2.6%"}, {"smiles": "CN(C)CCc1c[nH]c2ccc(Cn3cncn3)cc12", "activity": "-0.58%"}, {"smiles": "Nc1nc2c(ncn2[C@@H]2O[C@H](C(=O)N[C@H](Cc3ccccc3)C(=O)NCC3CCCCC3)[C@@H](O)[C@H]2O)c(=O)[nH]1", "activity": "2.3%"}, {"smiles": "Cc1csc(SCC(=O)Nc2sccc2C#N)n1", "activity": "-1.85%"}, {"smiles": "COc1ccc(C(=O)CSc2nnnn2C)c(OC)c1", "activity": "1.25%"}, {"smiles": "CCC1(C)CC(=O)NC1=O", "note": "(centres undefined)", "activity": "-6.13%"}, {"smiles": "Cc1cccc(NC(=O)CCn2c(=O)oc3ccccc32)c1", "activity": "4.67%"}, {"smiles": "CCN1C(=O)/C(=C\\N2CCOCC2)SC1=S", "activity": "2.02%"}, {"smiles": "COc1ccc(C(=O)CN2C(=O)NC3(CCc4ccccc43)C2=O)c(OC)c1", "note": "(centres undefined)", "activity": "6.28%"}, {"smiles": "O=C(O)C1=CCCN(CCON=C(c2ccccc2)c2ccccc2)C1", "activity": "-6.65%"}, {"smiles": "COc1ccc(CN(CCN2CCOCC2)C(=O)c2ccc(C)cc2)cc1OC", "activity": "-7.19%"}, {"smiles": "COC(=O)Cn1c(=NC(=O)c2cc(OC)c(OC)c(OC)c2)sc2cc(OC)ccc21", "activity": "23.3% (active)"}, {"smiles": "Fc1c(F)c(C(F)(F)F)c(F)c(F)c1N1CCN(c2ccc3nnc(C(F)(F)F)n3n2)CC1", "activity": "28.7% (active)"}, {"smiles": "O=C(COC(=O)c1cccc(Br)c1)Nc1cccc2c1C(=O)c1ccccc1C2=O", "activity": "114% (active)"}, {"smiles": "COc1cccc(-c2ccc(C#N)c(SCC(=O)NCCc3ccc(Cl)cc3)n2)c1", "activity": "29.2% (active)"}, {"smiles": "CCCC1CCC2(CCCN2CCOC(=O)NCc2ccccc2)CC1", "note": "(centres undefined)", "activity": "4.94%"}, {"smiles": "CCc1ccccc1NC(=O)c1cc(-c2ccc3c(c2)OCO3)on1", "activity": "21.2% (active)"}, {"smiles": "CN(CCc1ccccn1)S(=O)(=O)c1ccc2c3c(cccc13)C(=O)N2", "activity": "1.1%"}, {"smiles": "COCCNc1nc(-c2ccccc2)nc2c1oc1ccccc12", "activity": "7.87%"}, {"smiles": "COc1ccc(-n2c(COc3ccc(C)cc3)nnc2SCC(=O)Nc2ccc(Oc3ccccc3)cc2)cc1", "activity": "-3.25%"}, {"smiles": "CCCCCn1nnnc1C1c2ccccc2C(=O)N1Cc1ccco1", "note": "(centres undefined)", "activity": "17.3% (active)"}, {"smiles": "CCC(C)NC(=O)C1c2ccccc2C(=O)N1Cc1ccccc1", "note": "(centres undefined)", "activity": "-2.38%"}, {"smiles": "C#CCNc1nc(C(C)C)nc2c1nnn2Cc1ccccc1F", "activity": "2.17%"}, {"smiles": "Cc1ccccc1N1CCN(S(=O)(=O)c2ccc3ccccc3c2)CC1", "activity": "3.07%"}, {"smiles": "CCC(C(=O)NC1CCCC1)N(C(=O)c1snc(C(N)=O)c1N)c1ccc2c(c1)OCCO2", "note": "(centres undefined)", "activity": "34.2% (active)"}, {"smiles": "COc1ccc(CCNC(=O)CSc2nnc3ccc(-c4ccncc4)nn23)cc1", "activity": "2.33%"}, {"smiles": "CCOC(=O)C1CCN(C(=O)CN2C(=O)NC(C)(c3ccc4cc(OC)ccc4c3)C2=O)CC1", "note": "(centres undefined)", "activity": "-4.48%"}, {"smiles": "CCOC(=O)c1ccc(NC(=O)CCn2c(=O)oc3ccccc32)cc1", "activity": "-4.86%"}, {"smiles": "CCC1CCC2(CC1)NC(=O)N(CC(=O)Nc1ccc(OC)cc1)C2=O", "note": "(centres undefined)", "activity": "-2.27%"}, {"smiles": "CC(C)CCSc1ncnc2c1oc1nc3c(cc12)COC(C)(C)C3", "activity": "0.04%"}, {"smiles": "CCCCCC(=O)Nc1ccc(-c2cn3cccnc3n2)cc1", "activity": "-0.67%"}]}]}
